# High-throughput results: PubChem, The Scripps Research Institute Molecular Screening Center
# PAD4 inh: blocks human protein arginine deiminase 4 | Q9UM07 | recombinant PAD4, RCA probe fluorescence polarization | inhibition, % at 6.36 µM | 330,000 tested, 0.41% active;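 active means percent inhibition above a cutoff equal to the mean of all tested compounds plus 3 SD, cut at about 15% in these data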
# LYPLA1 inh: LYPLA1 (human) inhibition in PME1 counter-screen; O75608; recombinant LYPLA1, FP-Rh probe fluorescence polarization; inhibition, % at 5.9 µM; 320,000 tested, 0.16% active; AID 2174;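 active means inhibition above the mean of all tested compounds plus 3 SD, set per campaign, cut at about 14% in these data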;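 further: inhibitors block serine hydrolase probe labeling of LYPLA1 so polarization falls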
# PME-1 inh: PME-1 (human) inhibition. recombinant PME-1, FP-Rh probe fluorescence polarization. inhibition, % at 5.9 µM. 320,000 tested, 0.53% active;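 active means inhibition above the campaign mean of all compounds plus 3 SD, cut at about 26% in these data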;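 further: competitive labeling of PME-1 active site by serine hydrolase directed probe; inhibitors block probe labeling so polarization falls and inhibition rises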
# Target sequence (Q9Y570 whole entry, looked up): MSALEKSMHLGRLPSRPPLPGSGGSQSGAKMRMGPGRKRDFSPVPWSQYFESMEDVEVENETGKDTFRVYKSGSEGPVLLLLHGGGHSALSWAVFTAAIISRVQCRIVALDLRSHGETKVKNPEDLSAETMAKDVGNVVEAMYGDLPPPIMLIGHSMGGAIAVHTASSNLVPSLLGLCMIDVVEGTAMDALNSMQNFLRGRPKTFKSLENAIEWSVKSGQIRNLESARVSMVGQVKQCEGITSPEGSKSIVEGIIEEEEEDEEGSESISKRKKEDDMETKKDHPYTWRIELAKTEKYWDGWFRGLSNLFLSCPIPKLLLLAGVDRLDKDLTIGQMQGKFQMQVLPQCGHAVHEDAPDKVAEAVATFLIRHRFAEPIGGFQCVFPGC
# GSTO1 inh: blocks human GSTO1 in RBBP9 counter-screen; inhibition, % at 5.96 µM; 300,000 tested, 1.1% active; AID 1974; recombinant GSTO1, activity-based probe fluorescence polarization;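 active means inhibition above the campaign mean inhibition plus 3 SD, cut at about 35% in these data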
# LYPLA2 inh: blocks human lysophospholipase 2, a PME1 counter-screen. recombinant LYPLA2, FP-Rh probe fluorescence polarization. 320,000 tested, 0.38% active. inhibition, % at 5.9 µM. AID 2177;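 active means inhibition above the screen-wide mean plus 3 SD, limit set per campaign, cut at about 26% in these data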
# Target sequence (O95372 whole entry, looked up): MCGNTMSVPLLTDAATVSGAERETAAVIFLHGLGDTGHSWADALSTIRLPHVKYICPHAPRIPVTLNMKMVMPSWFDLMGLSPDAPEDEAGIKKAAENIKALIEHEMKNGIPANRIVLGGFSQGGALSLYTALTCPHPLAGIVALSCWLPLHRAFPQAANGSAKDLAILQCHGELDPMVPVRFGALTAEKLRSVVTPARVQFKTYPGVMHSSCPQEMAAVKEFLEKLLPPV
# Fam108B counter: blocks mouse Fam108B hydrolase in RBBP9 counter-screen | AID 1947 | recombinant Fam108B, FP-Rh probe fluorescence polarization | 300,000 tested, 0.33% active | inhibition, % at 9.51 µM;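 active means inhibition above the screen mean inhibition plus 3 SD, computed separately per campaign, cut at about 18% in these data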;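 further: inhibitors lower polarization as less probe binds the enzyme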
# Fam108b inh conf: Fam108b (mouse) hydrolase inhibition, confirmation assay; shares compounds with Fam108B counter; recombinant Fam108b, FP-Rh probe fluorescence polarization; inhibition, % at 9.51 µM; 930 tested, 44% active; AID 1978;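 active means inhibition above a limit from the primary screen, the mean over all compounds plus 3 SD, cut at about 19% in these data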;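 further: inhibitors free the probe so polarization falls as inhibition rises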
# Fam108b inh: inhibits mouse Fam108b in gel-based ABPP | inhibition, % at 20 µM | shares compounds with Fam108B counter | 260 tested, 44% active | recombinant Fam108b, fluorophosphonate probe; in the data active means inhibition above about 40%
# GSTO1 confirm: GSTO1 (human) inhibition, confirmation. shares compounds with GSTO1 inh. recombinant GSTO1, probe fluorescence polarization. inhibition, % at 5.96 µM. 2,400 tested, 54% active. AID 2176;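 active means inhibition above the primary screen's cutoff, its mean inhibition plus 3 SD, cut at about 35% in these data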;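 further: loss of polarization as inhibitors block binding of rhodamine sulfonate ester activity probe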
# Numbers stand for hits; . = inactive; / = no result given. Sampled rows, rich in hits. Any-hit rate of the full collection: about 1.8%.
SMILES,PAD4 inh,LYPLA1 inh,PME-1 inh,GSTO1 inh,LYPLA2 inh,Fam108B counter,Fam108b inh conf,GSTO1 confirm,others
Oc1ccc(N=Cc2ccc(OCc3ccccc3)cc2)cc1,.,.,27,86,.,20,.,.,
c1ccc2c(c1)CC1(CCCCC1)n1nnnc1-2,.,.,.,.,.,.,/,/,
Cc1ccc(SC2=C(Sc3ccc(C)cc3)C(=O)c3ccccc3C2=O)cc1,.,.,.,71,.,22,.,.,
O=C1CCCC2=C1C(c1ccco1)Nc1ccc3ccccc3c12 (stereo unspecified),.,.,.,38,.,18,.,.,
O=S(=O)(O)c1cccc2c(N=Nc3ccc(O)c4ncccc34)cccc12,.,.,.,65,.,50,45,63,Fam108b inh=.
CS(=O)(=O)Nc1cccc(-c2cn3c(n2)SCC3)c1,.,.,.,.,.,.,/,/,
O=S(=O)(O)c1cc(O)c2c(O)c(N=Nc3cc(Cl)ccc3O)c(S(=O)(=O)O)cc2c1,.,.,.,62,.,24,.,73,
NC(=O)C1CCN(c2oc(/C=C/c3ccccc3)nc2S(=O)(=O)c2ccccc2)CC1,.,.,.,.,.,.,/,/,
Cc1ccc(-n2c(O)c(/C=N/Nc3ccc(S(=O)(=O)N4CCOCC4)cc3[N+](=O)[O-])c3ccccc3c2=O)c(C)c1,.,.,34,38,.,32,45,62,Fam108b inh=45
CCOC(=O)C1=C(C)N=c2sc(=Cc3ccc(O)c([N+](=O)[O-])c3)c(=O)n2C1c1ccccc1OC (stereo unspecified),/,/,/,/,/,/,/,/,Fam108b inh=.
O=C(/C=C/c1ccco1)N1CCN(S(=O)(=O)/C=C/c2ccccc2)CC1,.,.,.,.,.,.,/,/,
COc1ccc(CN=Cc2[nH]c3ccc(Br)c(Cl)c3c2O)cc1,.,.,.,52,.,19,.,.,
CCOc1cc(C=C(C#N)C#N)ccc1Oc1ccc([N+](=O)[O-])cn1,.,.,.,.,.,.,/,/,
O=C1NN(c2ccccc2)C(=O)/C1=C/c1ccc(Sc2cccc3ccccc23)o1,.,.,.,49,.,29,.,66,
Cn1c(=O)c(C#N)c(-c2ccc(F)cc2)c2cc(C(=O)c3cc(Cl)cc(Cl)c3O)cnc21,.,.,63.4,.,.,22.4,21.5,/,
Oc1c(Br)cc(Br)cc1/C=N/NC(=S)N[C@H]1CC2C=CC1C2 (stereo partly specified),.,.,.,.,.,18,.,/,
O=C1CC(N2CCC(c3nc4ccccc4o3)CC2)C(=O)N1c1ccc(F)cc1 (stereo unspecified),.,.,.,.,.,.,/,/,
CC1=NN(C(N)=S)C(=O)C1N=Nc1c(Br)cc(Br)cc1Br (stereo unspecified),.,.,.,.,.,29,33,/,Fam108b inh=.
Cn1c(SCC(=O)NNC(=O)c2ccccc2)nnc1C(F)(F)F,.,.,.,/,.,/,/,/,
Oc1ccc(/C=N/Nc2cccc3cccnc23)c(O)c1,.,.,36,38,.,21,21,.,
COC(=O)c1nccc2c1[nH]c1ccccc12,.,.,.,.,.,.,/,/,
O=[N+]([O-])c1ccc(O)c(C=NNC(=S)Nc2ccc(Cl)cc2Cl)c1,/,/,/,/,/,/,/,/,Fam108b inh=.
N#C/C(=C(/O)c1cc2ccccc2o1)c1nc2ccccc2s1,.,.,.,.,.,22,21,/,
CC1=NN(c2ccccc2)C(=O)/C1=C\c1cn(-c2ccccc2)nc1C,.,.,.,.,.,.,/,/,
Cc1cc(C(=O)COc2ccccc2C(N)=O)c(C)n1C,.,.,.,.,.,.,/,/,
SMILES,PAD4 inh,LYPLA1 inh,PME-1 inh,GSTO1 inh,LYPLA2 inh,Fam108B counter,Fam108b inh conf,GSTO1 confirm,others
Cc1ccc[n+](C(C)C(=O)Nc2ccc(C)c(C)c2)c1 (stereo unspecified),.,.,.,.,.,.,/,/,
CCN(CC)S(=O)(=O)c1cccc(C(=O)N[C@H](C(=O)Nc2nc3ccc(F)cc3s2)C(C)C)c1,.,.,.,.,.,.,/,/,
COc1ccc(C(=O)NN/C(=N/S(=O)(=O)c2ccc(C)cc2)c2ccccc2)cc1,.,.,.,.,.,.,/,/,
COc1ccc(C(=O)N/N=C(\C)c2ccc3c(c2)C2C=CCC2C(c2ccccc2)N3)cc1 (stereo unspecified),.,.,.,.,.,20,.,/,
CCOc1cc(-c2nc(-c3ccccc3)c(-c3cc([N+](=O)[O-])ccc3C)[nH]2)ccc1O,.,.,.,.,.,21,.,/,
CC1CC(=O)c2c(cc3c(-c4c(O)cc(O)c5c(O)c6c(cc45)OC(C)CC6=O)c(O)cc(O)c3c2O)O1 (stereo unspecified),.,.,.,62,.,54,66,73,Fam108b inh=.
Cn1c2ccccc2c2cc(/C=N/NC(=O)c3cc(O)ccc3O)ccc21,.,.,50,82,.,46,40,40,
Cn1cc(C(=O)c2ccc(Cl)cc2Cl)cc1C(=O)N/N=C(\N)COc1ccc(Cl)cc1Cl,.,.,.,.,.,.,/,/,
c1coc(-c2nnc(-c3ccco3)nn2)c1,.,.,.,68,.,22,.,38,
COc1cccc2c1NC(C(=O)O)C1CC=CC21 (stereo unspecified),.,.,.,61,.,53,.,46,
CC(=O)c1cc(O)c2ccccc2c1O,.,.,39,46,.,31,.,39,
O=C(CCCSc1ccccc1)Nc1nc(-c2ccccn2)cs1,.,.,.,.,.,.,/,/,
Cc1cc(Br)ccc1OCCCCN1CCCCC1,.,.,.,.,.,.,/,/,
CCC(C)(C)NC(=O)CN(CC1CCCO1)C(=O)CNS(=O)(=O)c1ccccc1 (stereo unspecified),.,.,.,.,.,.,/,/,
COc1ccc2nc(-c3ccco3)c(-c3ccco3)nc2c1,.,.,.,72,.,21,54,41,Fam108b inh=.
CC(=O)Nc1ccc(NC(=O)c2ccc(N(C)S(=O)(=O)c3ccc(C)cc3)cc2)cc1,.,.,.,.,.,.,/,/,
O=C(O)CCCN1C(=O)/C(=C/C=C/c2ccco2)SC1=S,.,.,.,42,.,50,.,37,
COc1ccc(NC(=O)C2CCCN2C(=O)OC(C)(C)C)cc1 (stereo unspecified),.,.,.,.,.,.,/,/,
COc1ccc(-c2nc(-c3ccc(C(=O)O)cc3)no2)cc1,.,.,.,.,.,.,/,/,
NNc1nc2c(F)cccc2s1,.,.,.,.,.,.,/,/,
Cc1cc(C)c(Nc2cc(S(=O)(=O)O)c(N)c3c2C(=O)c2ccccc2C3=O)c(C)c1,.,55,64,80,27,70,93,88,
Cc1ccc(NC(=O)/C(C#N)=C(\N)C(Cl)(Cl)Cl)nc1,.,.,.,47,.,21,23,76,
